Several values for one entry are separate records, joined by “and”; a condition that tells them apart may be missing. Equal entries are not always repeated.
The compounds below were run against Mitogen-activated protein kinase kinase kinase kinase 4 (Homo sapiens) (UniProt O95819). Settings: at 1 µM.
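Also: reported figure is an averaged inhibition value.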

Mitogen-activated protein kinase kinase kinase kinase 4 (Homo sapiens), sequence (O95819 2-1239 limits assumed): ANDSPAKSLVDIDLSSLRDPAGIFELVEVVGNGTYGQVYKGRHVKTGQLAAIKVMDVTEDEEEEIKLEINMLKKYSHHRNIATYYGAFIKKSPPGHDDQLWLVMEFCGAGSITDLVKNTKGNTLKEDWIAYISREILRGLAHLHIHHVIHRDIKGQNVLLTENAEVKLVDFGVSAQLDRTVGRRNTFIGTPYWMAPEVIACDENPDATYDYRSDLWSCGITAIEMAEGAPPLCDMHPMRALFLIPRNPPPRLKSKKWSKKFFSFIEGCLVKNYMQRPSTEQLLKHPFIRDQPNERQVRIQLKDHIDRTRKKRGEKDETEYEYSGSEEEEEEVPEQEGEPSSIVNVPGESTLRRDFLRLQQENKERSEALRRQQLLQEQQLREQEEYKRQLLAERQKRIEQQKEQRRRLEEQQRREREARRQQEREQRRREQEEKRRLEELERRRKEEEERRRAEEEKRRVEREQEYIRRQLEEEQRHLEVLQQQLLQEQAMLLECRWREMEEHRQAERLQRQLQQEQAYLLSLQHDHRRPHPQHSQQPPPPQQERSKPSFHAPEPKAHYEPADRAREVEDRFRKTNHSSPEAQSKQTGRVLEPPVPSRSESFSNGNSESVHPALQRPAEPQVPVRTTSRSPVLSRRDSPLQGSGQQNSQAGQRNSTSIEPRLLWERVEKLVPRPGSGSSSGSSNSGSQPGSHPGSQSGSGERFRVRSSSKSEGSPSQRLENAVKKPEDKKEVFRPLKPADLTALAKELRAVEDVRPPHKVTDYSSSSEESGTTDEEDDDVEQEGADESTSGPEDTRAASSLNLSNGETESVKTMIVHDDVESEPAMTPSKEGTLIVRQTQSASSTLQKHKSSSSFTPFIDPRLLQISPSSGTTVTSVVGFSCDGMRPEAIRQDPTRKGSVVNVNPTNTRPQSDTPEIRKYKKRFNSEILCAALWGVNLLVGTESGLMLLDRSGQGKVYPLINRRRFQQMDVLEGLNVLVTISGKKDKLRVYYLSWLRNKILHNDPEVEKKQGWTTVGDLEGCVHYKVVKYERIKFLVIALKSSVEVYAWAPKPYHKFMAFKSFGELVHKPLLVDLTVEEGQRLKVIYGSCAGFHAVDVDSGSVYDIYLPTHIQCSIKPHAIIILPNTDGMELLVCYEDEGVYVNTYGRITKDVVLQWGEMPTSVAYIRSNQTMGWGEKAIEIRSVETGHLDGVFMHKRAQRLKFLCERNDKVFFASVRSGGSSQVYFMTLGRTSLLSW

Row | Compound | inhibition
1 | NS(=O)(=O)c1ccc(N/N=C2\C(=O)Nc3ccc(C(=O)NCc4ccncc4)cc32)cc1 | 46.5%
2 | CCCNc1cccc(-n2ncc3c(N/N=C/c4ccncc4)ncnc32)c1 | 44.1%
3 | c1cnn2ncc(-c3ccnc(NCCCN4CCOCC4)n3)c2c1 | 8.87%
4 | O=C(Nc1n[nH]c2nnc(-c3cccnc3)cc12)C1CC1 | 20.3%
5 | COC(=O)Nc1nc2cc(Oc3ccc(NC(=O)Nc4ccccc4)cc3)ccc2[nH]1 | 12.9%
6 | Fc1ccc(Nc2nccc(-c3c(-c4ccc(C(F)(F)F)cc4)nn4ncccc34)n2)cc1F | 2.77%
7 | CCS(=O)(=O)c1ccc(OC)c(Nc2ncc(-c3cccc(F)c3)o2)c1 | 19.2%
8 | CN1CCC(C(=O)Nc2n[nH]c3nc(-c4ccc(O)cc4)c(Br)cc23)CC1 | 35.4% and 22.5%
9 | CC1=C(C(=O)Nc2ccc3[nH]nc(C)c3c2)C(c2ccc(C(F)(F)F)cc2)CC(=O)N1 (configuration not stated) | 1.55%
10 | COc1cccc(-n2ncc3c(N/N=C/c4ccc(C(=O)NCCN(C)C)cc4)ncnc32)c1 | 78.1%
11 | N#Cc1ccc2c(-c3ccnc(NC4CC4)n3)c(-c3ccc(F)cc3)nn2c1 | 46%
12 | COc1ccc(Nc2ncc(-c3ccccc3)o2)cc1OC | 48.3%
13 | Nc1nccc(-c2c(-c3ccc(F)cc3)ncn2C2CCNCC2)n1 | 11.7% and 20.6%
14 | Cc1cc(O)cc(C)c1/C=C/c1cncc(C(N)=O)c1 | 13.9%
15 | N#Cc1cccc(Nc2ncc(-c3ccccc3)o2)c1 | 23.8%
16 | CC1=C(C(=O)Nc2ccc3[nH]ncc3c2)C(c2ccc(F)cc2)N=C(c2ccc(C(F)(F)F)nc2)N1 (configuration not stated) | 2.92%
17 | COc1cc2c(cc1Nc1nc(Nc3cccc(F)c3C(N)=O)c3cc[nH]c3n1)N(C(=O)CN1CCN(C(C)C)CC1)CC2 | 3.14%

Reference: ChEMBL document CHEMBL1961873, “Compounds: GSK PKIS; Assays: Nanosyn kinase panel” (2012)
